Screening results as filed in PubChem BioAssay.
SKKanGAS inh: blocks kanamycin growth of S. pyogenes SKKanGAS strain; AID 1662; inhibition, % at 7.5 µM; BacTiter-Glo, 6 h; hit rate 1.3% among 300,000;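 active means mean replicate score, as percent of positive control median, at least 50; inconclusive means mean below 50 but one replicate at or above 50; inactive means mean and every replicate below 50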;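 further: strain carries kanamycin resistance gene driven by streptokinase promoter and grows in 40 µg/ml kanamycin; loss of luminescence reflects streptokinase promoter inhibition or plain growth inhibition; 0% = median of DMSO wells and 100% = positive control at its reference dose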
Calb FLC: affects C. albicans growth with fluconazole; growth inhibition, % (test concentration not listed); C. albicans CaCi-2 (fluconazole-resistant clinical isolate) + fluconazole, Alamar Blue growth, 48 h; hit rate 0.57% among 300,000;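 active means growth inhibition above about 58% in most replicates, limit read from the data, passing the limit was not always enough; inconclusive means exactly half the replicates above a set limit; inactive means most replicates below a set limit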;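 further: all wells also contain fluconazole at 8 µg/ml as a sub-toxic cotreatment; 0% = median of DMSO wells and 100% = median of geldanamycin control wells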
Platelet DG rel: modulates dense granule release in human platelets; human platelet-rich plasma, SFLLRN dense granule ATP release, luminescence; inhibition, %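 (compounds screened at 7.5 µM in platelet-rich plasma)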; hit rate 0.22% among 300,000;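 active means mean replicate score, as percent of positive control, at or above 50; inconclusive means mean below 50 but at least one replicate at or above 50; inactive means mean and every replicate below 50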
CR mimetic SO: caloric restriction mimetics inhibiting age-related superoxide in yeast. S. cerevisiae aged cells, superoxide DHE fluorescence; active compounds read low. superoxide response (% of plate mean), % at 10 µM. hit rate 0.18% among 330,000;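 active means superoxide response under a set limit, about three screen SD below normal, cut at about 65% in these data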;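 further: yeast aged for seven days with compound at 30 °C before DHE staining; 100% = average MFI of all compound-treated wells on the plate with controls excluded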
PolyA inhibitor: inhibitors of polyadenylation in S. cerevisiae; S. cerevisiae SKY197-pL101 polyadenylation reporter, beta-gal luminescence; efflux-impaired pdr1/pdr3 knockout yeast; score 100 = 6 SD above DMSO; activity score, % at 12 µM; hit rate 0.02% among 300,000;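 active means lowest replicate activity score at least 50, where 100 means six control SD above control mean; inconclusive means lowest score under 50 but half or more replicates reach 50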;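 further: yeast exposed to compound for 9 h at 30 °C; higher score means more reporter readthrough which indicates perturbed polyadenylation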
The depositor's hits bear a star; ? = inconclusive; nt = no result given. Most compounds without a hit are left out; they make up all but 2% or so of the library.

SMILES | SKKanGAS inh | Calb FLC | Platelet DG rel | CR mimetic SO | PolyA inhibitor
CN(CC(=O)Nc1ccccc1Br)C(=O)C(Cc1ccccc1)NC(=O)c1ccccc1 (stereo unspecified) | -1 | -2 | 59* | 102 | 12
OC(CNCCC1C=Nc2ccccc21)Cn1c2ccc(Cl)cc2c2cc(Cl)ccc21 (stereo unspecified) | 136* | 99* | 0 | 73 | -10
COc1ccc(C2CC(c3cccs3)=NN2C(=O)COC(=O)c2cncc(Br)c2)cc1OC (stereo unspecified) | 5 | -13 | -3 | 95 | -18
CC(C)(C)c1cc(CSC(=S)NC2CCS(=O)(=O)C2)c(Br)c(C(C)(C)C)c1 (stereo unspecified) | 96* | -2 | 2 | 91 | -4
CCCc1ccc(C(=O)NNc2ccc(F)cc2)cc1 | 1 | 77* | 1 | 91 | -14
COc1ccc(-c2nc(NC(=O)C3CC(=O)N(c4ccc5c(c4)OCCO5)C3)sc2C)cc1 (stereo unspecified) | 55* | 0 | -3 | 98 | -4
CC(NC(=O)CCc1nnc(CCCc2ccccc2)o1)c1ccccc1 (stereo unspecified) | -11 | -17 | 1 | 105 | -12
N#CC(c1ccc(Cl)cc1)N1CCOCC1 (stereo unspecified) | 1 | -14 | ? | 94 | 3
CCOC(=O)c1c(N)sc(C(=O)Nc2ccc3c(c2)OCO3)c1C | 7 | 4 | 56* | 92 | -26
CCOC(=O)c1sc(NC(=O)c2ccc(Br)o2)cc1C | -13 | -8 | 34 | 106 | -28
O=C(/C=C/c1ccc(Br)cc1)c1ccc(NC2=NCCCS2)cc1 | 11 | 11 | 0 | 77 | -8
Cc1cccc(NC(=O)c2c(C)nc3ccccn23)c1 | -9 | 2 | -1 | 94 | 8
Cc1ccccc1COC(=O)CCC1=NS(=O)(=O)c2ccccc2N1 | -15 | 14 | -9 | 82 | -4
Cc1nn(C(C)C(=O)N2CCCCC2)c(=O)c2c1sc1ccccc12 (stereo unspecified) | -9 | 3 | 1 | 92 | -19
CCn1c(C)nc2cc(C(=O)N/N=C/c3ccc(O)c(O)c3O)ccc21 | -3 | 76* | 10 | nt | 14
COC(=O)c1cnc(NNS(=O)(=O)c2ccc(C(F)(F)F)cc2)nc1C(F)(F)F | 1 | 5 | 10 | 102 | 0
Nc1nc(Nc2ccc(Cl)cc2)nc2ccccc12 | nt | 67 | 73* | 97 | nt
CSc1cc(-c2ccccc2)n(C)c(=O)c1C#N | -14 | 104* | -5 | 98 | -18
COc1cc(Br)cc(/C=N/NC(=O)Cc2ccccc2)c1O | 109* | 0 | -1 | 103 | -15
O=C(NCc1ccc(F)cc1)c1ccc2c(c1)S(=O)(=O)c1ccccc1C2=O | 8 | 17 | -1 | 104 | 20
O=C(COC(=O)c1cc(Cl)ccc1Cl)Nc1ccc2[nH]c(=O)[nH]c2c1 | -1 | -1 | 4 | 98 | 13
Cc1ccccc1NC(=O)Nc1ccc2c(c1)CCC2 | -3 | -7 | 16 | 90 | -29
Cc1nnc(SCC2=C(C(=O)O)N3C(=O)C(NC(=O)c4cc(F)c(F)cc4Cl)C3SC2)s1 (stereo unspecified) | 109* | 27 | 5 | 102 | 17
CC1=C(C(=O)N2CCOCC2)C(c2ccc(C)cc2)NC(=S)N1 (stereo unspecified) | nt | nt | 2 | 80 | nt
CCCCCCSc1cc(-c2nc3cnccn3c2NCc2ccccc2)ccc1OC | 65* | 4 | -1 | 124 | -5
SMILES | SKKanGAS inh | Calb FLC | Platelet DG rel | CR mimetic SO | PolyA inhibitor
CCCCn1c(CCCNC(=O)c2ccco2)nc2ccccc21 | 53* | 6 | -1 | 89 | -18
O=C(Nc1ccc(Nc2ccccc2)cc1)c1ccc(Cl)cc1Cl | 4 | -5 | 0 | 100 | 11
O=C(CSc1nc2ccccc2c(=O)[nH]1)Nc1ccc(N2CCOCC2)c(Cl)c1 | 15 | -3 | -5 | 97 | -6
CCCCCCSc1ccc(-c2nc3ccccn3c2NCCCC)cc1 | 51* | -2 | -2 | 97 | -16
Cc1cccc(/C=C/C(=O)c2ccc([N+](=O)[O-])o2)c1 | 56* | 7 | 0 | 81 | 7
CC(C)(C)c1ccc(Cn2nnc3c(=O)[nH]c(C4CCCN(C(=O)c5cccs5)C4)nc32)cc1 (stereo unspecified) | 14 | 12 | -3 | 101 | 1
CCCc1cc(C(=O)N2CCCC(N3CCN(c4ccccc4F)CC3)C2)n(C)n1 (stereo unspecified) | 1 | 3 | 53* | 101 | -17
O=C(c1ccccc1)c1ccc2nc(-c3ccc(NC(=O)c4ccccc4Br)cc3)[nH]c2c1 | 28 | 76* | -1 | 137 | 9
Cc1cc(=O)oc(C)c1C(=O)NCCC(C)C | -9 | -17 | -10 | 105 | -6
COc1ccc(C(=O)N2CCN(C)C(=O)[C@@H]2C)cc1OC1CCN(C(C)C)CC1 | -5 | -10 | -1 | 99 | -2
CCCCCCCCCCOC(=O)Cn1c(COc2ccc(Cl)cc2)[n+](C)c2ccccc21 | 108* | ? | -3 | 93 | -33
CC(C)(C)c1cc(C(=O)N/N=C/c2ccccc2O)n(-c2ccccc2)n1 | 73* | -10 | -2 | 93 | -11
O=C(N/N=C\c1c(O)ccc2ccccc12)c1ccc(Cn2cccn2)o1 | 108* | 20 | -6 | 100 | -20
COC(=O)[C@]1(C)N[C@H](CN(C)C(=O)c2ccc(C)cc2)[C@@H]2C(=O)N(C)C(=O)[C@@H]21 | nt | nt | nt | 143 | nt
CN(/N=C/C=C/c1ccccc1)c1cc(=O)n(C)c(=O)[nH]1 | 5 | 2 | -9 | 91 | -4
Cc1ccccc1C(=O)NNC(=O)c1ccc(Br)cc1 | -5 | -1 | 8 | 119 | -11
CN(C(=O)Cn1nnc(-c2cccc(C(F)(F)F)c2)n1)C1CCCCC1 | -3 | -3 | 70* | 101 | -3
O=C(O)c1cccc2c(-c3ccccc3)c(-c3ccccc3)[nH]c12 | 59* | 30 | 3 | 129 | -5
CCOC(=O)C1CCN(C(=O)CCCn2nc(C)c3c(C)n(-c4ccc(C)cc4)nc3c2=O)CC1 | 0 | 7 | -1 | 111 | -10
CCC1CCCCN1CC(=O)c1c(C)[nH]c2cc(C)ccc12 (stereo unspecified) | 1 | -7 | 0 | 102 | 36
O=C(CNC(=O)c1ccccc1)N=Nc1c(O)[nH]c2ccc(Br)cc12 | 12 | 2 | -1 | 89 | -2
O=C(O)c1ccc(Cn2c(SCc3cc(=O)n4cc(Br)ccc4n3)nc3ccsc3c2=O)cc1 | 31 | 112* | 0 | 112 | -17
COc1ccc(-n2ncc3c2CC(C)(C)CC3NC(=O)c2ccc(OC)o2)cc1 (stereo unspecified) | -1 | 5 | -6 | 94 | -14
CCN(CC)CCNC(=O)c1ccc(NC(=O)/C=C/c2cc(OC)c(OC)c(OC)c2)cc1 | 4 | 66* | 4 | 89 | 21
FC(F)(F)c1cccc(NC(=S)NC(c2ccccc2)c2ccccc2)c1 | 12 | -34 | 15 | 91 | -23
COc1ccc(C(=O)NC(=S)NNC(=O)c2ccc(NC(C)=O)cc2)cc1Br | 70* | 4 | -2 | 109 | -19
C(C#CCCCCCCCCC[n+]1ccccc1)#CCCCCCCCCC[n+]1ccccc1 | 62* | 110* | -18 | 90 | -35
CC(C)(C)c1ccc(C(=O)OCC(=O)N2CCC(c3ccccc3)=N2)cc1 | nt | nt | nt | 109 | nt
CCN(CC)CCN(C(=O)c1cc2ccccc2cc1OC)c1nc2ccc(OC)cc2s1 | -5 | 80* | -6 | 89 | -16
